About 1,400 (1.5%) of roughly 96,000 compounds were called active. The sample as a whole holds a higher share of actives than the screen did. Unmarked numbers belong to inactive results.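 The calls were made as follows: active = activation factor of 2 or more for CYP2C9 at a 5 µM dose; inactive = the rest.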

In the assay the target is Cytochrome P450 2C9 (Homo sapiens) (UniProt P11712). The experiment in a line: human CYP2C9 activators, primary screen, biochemical, luminescence (AID 1024).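 Also: 0 = sulfaphenazole-blocked wells and 1 = vehicle-only wells.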 The following applies: recombinant CYP2C9, luciferin-H conversion, at 5 µM, stronger effect = higher value, factor 1 = untreated enzyme, 0 = blocked.
Sequence of Cytochrome P450 2C9 (Homo sapiens) (P11712 whole entry, looked up): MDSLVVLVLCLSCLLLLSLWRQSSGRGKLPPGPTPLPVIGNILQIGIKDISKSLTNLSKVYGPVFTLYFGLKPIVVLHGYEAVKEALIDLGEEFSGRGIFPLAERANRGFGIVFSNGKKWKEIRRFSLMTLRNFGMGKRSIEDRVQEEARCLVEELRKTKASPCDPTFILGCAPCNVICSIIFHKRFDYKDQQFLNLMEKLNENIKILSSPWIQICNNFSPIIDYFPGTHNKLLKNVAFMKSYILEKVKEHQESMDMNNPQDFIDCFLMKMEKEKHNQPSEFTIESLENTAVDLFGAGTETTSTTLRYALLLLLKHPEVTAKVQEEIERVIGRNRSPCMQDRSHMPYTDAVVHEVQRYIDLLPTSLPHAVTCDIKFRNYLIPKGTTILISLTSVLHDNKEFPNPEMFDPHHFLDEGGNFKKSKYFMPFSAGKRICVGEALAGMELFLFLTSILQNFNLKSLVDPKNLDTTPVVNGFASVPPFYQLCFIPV
In the case of `Cc1ccc(-c2nn(-c3ccccc3)cc2/C=N/NC(=O)c2ccc3c(c2)OCO3)cc1`, the activation factor is 0.2.

As to `CCOC(=O)N1CCN(C(=O)c2n[nH]c(=O)c3ccccc23)CC1`, the activation factor is 1.

Consider `O=C(COc1ccccc1)NCc1ccc2c(c1)OCO2`, for which the activation factor was 0.7.

Regarding `CCOc1ccc(NC(=O)Nc2ccc(N(C)C(C)=O)cc2)cc1`, the activation factor was 1.1.

As to `CCN1CCN(c2ccc([N+](=O)[O-])cc2C(=O)c2ccc(Cl)cc2)CC1`, the activation factor was 1.6.

For `O=C(NCc1ccccn1)c1cc2ccccc2oc1=O`, the activation factor was 1.3.

On to `Cc1ccc(NC(=O)C2CC(c3ccc(F)cc3)=NO2)cc1` (stereo not given), for which the activation factor was 0.8.

With `Cc1cccc(C)c1NC(=O)c1ccc(CN2CCc3ccccc3C2)cc1`, the activation factor is 1.1.

In the case of `Cc1cc([N+](=O)[O-])ccc1NCc1cccc([N+](=O)[O-])c1`, the activation factor was 1.

Regarding `O=C(Nc1nnc(C2CC2)s1)c1ccccn1`, the activation factor was 1.3.

For `C=CCn1c(COc2ccccc2F)nnc1SCC(=O)N1CC(=O)Nc2ccccc21`, the activation factor is 0.9.

For `COc1ccccc1NC(=S)NC(=O)C(C)C`, the activation factor was 0.9.

Take `CC(C)C(C)NC(=O)COc1ncnc2ccccc12` (stereo not given): the activation factor was 0.9.

Take `COc1ccc(Cl)cc1C(=O)NCC#N`: the activation factor is 1.8.

Turning to `COc1cc(C(=S)N2CCOCC2)cc(OC)c1OC(=O)c1cc([N+](=O)[O-])c(C)c([N+](=O)[O-])c1`, the activation factor was 0.9.

For `Clc1ccc(Cl)c(Oc2ccc(Oc3nc(Cl)ccc3Cl)cc2)n1`, the activation factor was 2 (active).

Take `CCOc1ccc(S(=O)(=O)Nc2ccc(S(=O)(=O)Nc3cc(OC)ccc3OC)cc2)cc1`: the activation factor was 0.2.

Regarding `O=C1c2ccccc2C(=O)N1CCCc1nc(-c2ccccc2)no1`, the activation factor was 0.8.

As for `COc1cc(C2C(C(=O)OCCC#N)=C(C)NC3=C2S(=O)(=O)c2ccccc23)cc(OC)c1OC` (stereo not given), the activation factor is 0.5.

As to `COc1cccc(C(=O)Nc2ccc(NC(=O)c3ccco3)cn2)c1`, the activation factor is 0.8.

Regarding `Cc1ccn(C(CC(=O)c2ccc(Br)cc2)C(=O)O)n1` (stereo not given), the activation factor is 2.1 (active).

On to `CCOC(=O)n1c(SCC(=O)N(CC)CC)nc2ccccc21`, for which the activation factor is 0.7.

With `CCCn1c(C(Cc2ccccc2)NC(=O)COC)nc2ccccc21` (stereo not given), the activation factor is 0.3.

As for `O=C(CSCc1ccccc1)N1CCc2ccccc21`, the activation factor was 1.1.

With `CC1(C)CC(=O)C2=C(C1)N=C1SCCC(=O)N1C2c1ccc(C(F)(F)F)cc1` (stereo not given), the activation factor is 1.2.

For the compound `Cc1nc(Cl)c2oc3ccccc3c2n1`, the activation factor is 0.9.

As for `O=C1c2cccnc2C(=O)N1Cc1cccs1`, the activation factor is 0.9.

With `CCOc1ccc(S(=O)(=O)NCC2CCCO2)cc1` (stereo not given), the activation factor was 0.9.

For `COc1ccc(-c2nc(-c3ccccc3)no2)c(OC)c1`, the activation factor is 1.1.

For the compound `O=C(CSCc1ccc([N+](=O)[O-])cc1)NCCSCc1ccccc1`, the activation factor was 0.6.

Turning to `O=S(=O)(NCCOc1cccc2cccnc12)c1ccc(F)cc1`, the activation factor is 3.3 (active).

On to `COc1ccc(Cl)cc1S(=O)(=O)N1CCN(CC(=O)C(C)(C)C)CC1`, for which the activation factor was 2.4 (active).

Consider `CCOc1ccccc1C(=O)NCCCn1ccnc1`, for which the activation factor was 0.3.

With `COc1ccc(Cl)cc1NC(=O)c1oc(C)nc1C`, the activation factor was 2.7 (active).

Regarding `CCCOc1ccccc1C(=O)NCCCC(=O)O`, the activation factor was 1.1.

Turning to `O=C(Nc1ccc(Br)cc1)c1cccc(NC(=O)C2C3CC4OC(=O)C2C4C3)c1` (stereo not given), the activation factor was 0.3.

As for `Cc1cccc(NC(=O)C2CCCN2S(=O)(=O)c2ccc(F)cc2)c1C` (stereo not given), the activation factor was 2.5 (active).

As to `Cc1nn(-c2ccccn2)c2c1C(c1ccncc1)C1=C(CC(C)(C)CC1=O)N2` (stereo not given), the activation factor was 0.2.

Take `O=C(NCc1ccc2c(c1)OCO2)C1CCCN(S(=O)(=O)c2cccs2)C1` (stereo not given): the activation factor was 0.1.

On to `COC(=O)Cc1cc(=O)oc2c(C)c(O)ccc12`, for which the activation factor is 1.2.

For `CCOC(=O)C1CN(S(=O)(=O)c2ccc(F)cc2)C1`, the activation factor is 0.9.

In the case of `O=C(Nc1ccc2c(c1)OCO2)C1CC(c2c(F)cccc2Cl)=NO1` (stereo not given), the activation factor is 2.6 (active).

On to `Cc1cc2cc3c(cc2nc1SCC(=O)Nc1c(C)cccc1C)CCC3`, for which the activation factor was 0.4.

For `COc1ccc(CCNC(=O)COC(=O)c2ccc[nH]c2=O)cc1`, the activation factor is 0.8.

As to `O=C(N/N=C/c1ccsc1)c1cc(O)cc(O)c1`, the activation factor is 0.9.

As to `O=C(CN1CCOCC1)Nc1cc(Cl)ccc1Cl`, the activation factor is 2.4 (active).

Turning to `O=C(Oc1ccccc1)Oc1ccc2c(c1)oc(=O)c1ccccc12`, the activation factor is 1.6.

Consider `O=C(CNS(=O)(=O)c1cccc(C(F)(F)F)c1)Nc1ccccc1F`, for which the activation factor was 1.2.

As for `CNS(=O)(=O)c1cnccc1N1CCN(c2cccc(C)c2)CC1`, the activation factor is 0.4.

Turning to `Cc1ccc(NC(=S)NC2CCCC2)cc1`, the activation factor was 0.7.

On to `COc1ccc(OC)c(NC(=O)c2cnn(-c3ccccc3Cl)c2NC(=O)c2ccco2)c1`, for which the activation factor was 0.8.

As for `Cc1ccc(OC(=O)c2ccccc2C(=O)OCC(F)(F)C(F)F)cc1`, the activation factor was 0.2.

For the compound `O=C(/C=C\NCC(=O)c1ccccc1)c1ccccc1`, the activation factor is 0.9.

Take `O=C(O)C1CCCN(S(=O)(=O)c2cccc3cccnc23)C1` (stereo not given): the activation factor is 1.2.

For the compound `CCN(c1ccccc1)S(=O)(=O)c1ccc(NC(=O)C(C)(C)C)cc1`, the activation factor was 0.7.

For the compound `O=c1c2ccccc2nc2n1C(CSCc1ccccc1)CS2` (stereo not given), the activation factor is 0.9.

Regarding `O=C(O)C1CC=CCC1C(=O)Nc1ccccc1C(=O)N1CCN(c2ccccc2)CC1` (stereo not given), the activation factor is 0.9.

For the compound `COC(=O)c1c(C)c(C)nc(N)c1C#N`, the activation factor was 1.1.

As for `COc1cc(OC)c(C(=O)Nc2ccc(N(C)C)cc2)cc1OC`, the activation factor is 0.7.

Regarding `O=C(NCc1ccccc1Cl)c1csc2c1CCCCC2`, the activation factor is 2.5 (active).

Take `CCOC(=O)N1CCN(CC(=O)n2c(C)c(C)c3ccccc32)CC1`: the activation factor was 2.3 (active).

Regarding `COc1ccc(/C=C(\NC(=O)c2ccc(OC)c(OC)c2)C(=O)NCCc2c[nH]c3ccccc23)cc1`, the activation factor is 0.6.

As to `COc1cc(/C=N\NC(=O)CNC(=O)c2cccc([N+](=O)[O-])c2)ccc1O`, the activation factor was 1.1.

In the case of `COc1ccc(C)cc1N(C)C(=O)c1coc(=O)c2ccccc12`, the activation factor was 0.7.

With `COc1ccccc1NC(=O)c1ccc(C)s1`, the activation factor is 3.5 (active).

Take `O=C(CNC(=O)OCc1ccccc1)Oc1cc2oc(=O)cc(-c3ccccc3)c2cc1Cl`: the activation factor is 0.2.

Take `CCCc1cc(=O)[nH]c(SCC(=O)c2cc(C)n(CCC)c2C)n1`: the activation factor is 0.9.

With `CCC(=O)Nc1ccc(S(=O)(=O)NCC2CCCO2)cc1` (stereo not given), the activation factor was 1.

Regarding `O=C(Nc1ccc(S(=O)(=O)N2CCc3ccccc3C2)cc1)c1ccccc1`, the activation factor was 1.

Consider `Cc1c(C#N)c(NC(=O)c2ccccc2)n(Cc2ccccc2)c1C`, for which the activation factor was 0.4.

`Cc1cc(NC(=O)Cn2nc(C(F)(F)F)c3c2CCCC3)no1`: the activation factor is 0.9.

With `COc1ccccc1C(=O)Oc1ccc(N2C(=O)CCC2=O)cc1`, the activation factor was 2.1 (active).

Turning to `CCCCNCc1ccc(SC)cc1`, the activation factor was 1.

For `COc1ccc(C2SCCN2S(=O)(=O)c2ccccc2)cc1OC` (stereo not given), the activation factor was 2.1 (active).

Turning to `Cn1nc([N+](=O)[O-])nc1Sc1ccc(C(C)(C)C)cc1`, the activation factor was 0.9.

With `Cc1n[nH]c(=S)n1/N=C/c1ccc(Br)o1`, the activation factor is 1.

Take `COc1cccc(C(=O)c2cc3ccc(O)cc3oc2=O)c1`: the activation factor is 0.1.

For `CCOC(=O)C1(S(=O)(=O)c2ccc(Cl)cc2)CCN(Cc2ccccc2)CC1`, the activation factor was 0.8.

For `O=C(c1ccc2c(c1)OCCO2)C1CCN(S(=O)(=O)c2cccc(F)c2)CC1`, the activation factor was 1.2.

For `O=C(/C=C/c1ccccc1)c1ccoc1`, the activation factor was 0.8.

As to `COc1ccc(N(CC(=O)N/N=C/c2cccs2)S(=O)(=O)c2ccc(OC)c(OC)c2)cc1`, the activation factor is 0.6.

Consider `Cc1cc(C)c2c(-n3cccc3)c(C(=O)NNS(=O)(=O)c3ccc(F)cc3)sc2n1`, for which the activation factor is 0.

Turning to `CCC(C)NC(=O)c1cc(Cl)ccc1OC` (stereo not given), the activation factor is 2.7 (active).

Take `Cc1nc2ccc(NC(=O)C(F)(F)F)cc2o1`: the activation factor was 1.

Turning to `CCC(C)NC(=O)c1c(N)n(/N=C/c2cccs2)c2nc3ccccc3nc12` (stereo not given), the activation factor was 0.8.

As to `CO/N=C/c1ccc(N2CCN(C(=O)c3cccc(Cl)c3)CC2)c([N+](=O)[O-])c1`, the activation factor is 0.9.

For the compound `Cc1nnsc1S(=O)(=O)Cc1ccccc1Cl`, the activation factor was 1.

In the case of `CCOc1cc(N2CCOCC2)c(OCC)cc1NC(=O)COc1cccc2cccnc12`, the activation factor was 1.

Take `O=C1c2ccccc2C(=O)N1Cc1cc(-c2ccccc2Cl)no1`: the activation factor was 2.3 (active).

Take `O=C(NC1CCCCC1)C1CC(=O)N(CCc2ccccc2)C1` (stereo not given): the activation factor is 1.

Consider `COc1ccc(C2CC(=O)n3c(nc4ccccc43)S2)cc1OC` (stereo not given), for which the activation factor was 0.9.

Take `COc1ccc(-c2noc(-c3cccc(OC)c3OC)n2)cc1OC`: the activation factor was 2 (active).

For the compound `O=C(CCCN1C(=O)c2cccc3cccc(c23)C1=O)N1CCN(Cc2ccc3c(c2)OCO3)CC1`, the activation factor was 2.4 (active).

With `Cc1nn(Cc2ccc(Cl)c(Cl)c2)c(C)c1NC(=O)c1cc(C2CC2)on1`, the activation factor is 0.

As for `CCN(c1ccccc1)S(=O)(=O)c1ccc(N)cc1`, the activation factor was 2.4 (active).

With `CC(C)CC(=O)Nc1cc(C(F)(F)F)ccc1N1CCOCC1`, the activation factor was 0.9.

For `CC1CC(C)CN(C/C=C/c2ccccc2[N+](=O)[O-])C1` (stereo not given), the activation factor is 0.9.

As to `COc1ccccc1-c1nnc(SCC(=O)Nc2ccccc2)o1`, the activation factor is 1.6.

On to `COc1ccc(S(=O)(=O)Nc2ccc(S(=O)(=O)N3CCCCC3)cc2)cc1OC`, for which the activation factor was 0.1.

In the case of `Cn1cc(CCC(=O)NCc2ccc3c(c2)OCO3)c2ccccc21`, the activation factor is 2.2 (active).

On to `CCN(c1ccccc1)S(=O)(=O)c1cccc(C(=O)O)c1`, for which the activation factor was 0.7.

In the case of `C=CCn1c(COc2ccccc2)nnc1SCC(=O)NCC(=O)OCC`, the activation factor is 1.1.

`C=CCNC(=O)c1sc(SC)cc1-c1ccc(Cl)cc1`: the activation factor is 0.4.

As to `CCN1CCN(C(=O)/C=C\C(=O)O)CC1`, the activation factor is 1.

With `O=S(=O)(NCC1CCCO1)c1ccc2ccccc2c1` (stereo not given), the activation factor was 3 (active).

For the origin of these results see PubChem BioAssay AID1024 (Sanford-Burnham Center for Chemical Genomics, 2008).
